Experiment [1] concerns the target Lysosomal acid glucosylceramidase (Homo sapiens) (UniProt P04062). Description: Glucocerebrosidase-p2 (AID 348; in the data active = potency below about 10 µM; also: potency is read from the fitted curve at half-maximal effect). The note with it: purified GBA, blue fluorogenic substrate, 40 min. An outline of the steps: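 Normal human glucocerebrosidase (0.2 nM) with blue fluorogenic substrate (80 uM final) in citrate/phosphate pH 5.9 with 10mM sodium taurocholate, 0.01% tween-20; 40 min RT, NaOH/glycine stop; fluorescence Ex 365/Em 440; AC50 from a titration from 0.6 nM upwards.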

A short description of experiment [2]: AP1 Signaling Pathway (AID 357; active = well fitted curve in either direction with a large enough effect, not every such curve was filed as active; also: % is scaled to controls: 0 for no effect and ±100 for the full control effect). The note with it: ME-180 AP-1-bla reporter, EGF-induced, beta-lactamase ratio, 5 h; at 7.69 µM (top of the series) unless noted. An outline of the steps: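 First, ME-180 AP-1-bla cells were cultured overnight at 37 °C in low-serum Opti-MEM. Next, titrated compounds with EC50 EGF were incubated 5 hours. Finally, CCF4 was added for 2.5 hours and the 460/530 nm ratio recorded.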

Experiment [3] deals with Cytochrome P450 1A2 (Homo sapiens) (UniProt P05177). Nature of the experiment: p450-cyp1a2 (AID 410; calls by dose curve; also: potency is read from the fitted curve at half-maximal effect). The following applies: recombinant CYP1A2, luciferin-ME demethylation, luminescence; series mostly up to 57 µM. In a few lines: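 Luminescent demethylation readout: Luciferin-ME (100uM, equal to Km) turned over by 20nM CYP1A2 for 60 min at room temperature after NADPH regeneration addition, following 10 min compound preincubation. Normalization used 57 uM furafylline as full inhibition.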

The nature of experiment [4]: NFAT Signaling Pathway (AID 444; active = well fitted curve in either direction with a large enough effect, not every such curve was filed as active;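 also: carbachol stimulus at about its EC50 of 1 µM final; % is scaled to controls: 0 for no effect and ±100 for the full control effect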). The following applies: Jurkat NFAT-bla M1, carbachol, beta-lactamase ratio, 5 h; at 7.69 µM (top of the series) unless noted. In a few lines:
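Read-out: CCF4 FRET ratio (460 nm/530 nm) after 1 h RT dye loading, used for %activity and AC50 from titration series. Cells: Jurkat NFAT-β-lactamase/M1 line, treated with compound plus 1 uM carbachol for 5 h, 37 °C.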

Experiment [5] has as its target Glucocorticoid receptor (Homo sapiens) (UniProt P04150). Description: GR-GFP Redistribution (AID 450;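 active = compounds whose dose series gives a full or clear partial fitted curve of increased nuclear translocation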; also: potency is read from the fitted curve at half-maximal effect). The following applies: U2OS GR-GFP nuclear translocation, laser cytometry, 2 h.
Experiment [6] shares this target. Nature of the experiment: GR-EFC Redistribution (AID 451; calls by dose curve; also: potency is read from the fitted curve at half-maximal effect). The following applies: CHO-K1 GR-EFC translocation, beta-gal luminescence, 2 h. In a few lines: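 Translocation of GR-ED fusion to nuclear EA restores b-gal, read by luminescence after 1 h room-temperature detection. Engineered CHO-K1 biosensor cells, 1,000/well, exposed 2 h at 37 C to titrations up to 46 uM final.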

Experiment [7] deals with 3',5'-cyclic-AMP phosphodiesterase 4B (Homo sapiens) (UniProt Q07343). Nature of the experiment: qHTS Assay for Inhibitors of PDE-IV (AID 607; active = well fitted activation curve with a large enough effect in the main read-out, with a control signal flat, not every such curve was filed as active; also: potency is read from the fitted curve at half-maximal effect). The following applies: HEK293 ACTOne CNG channel cells, membrane potential fluorescence; series mostly up to 22.9 µM. An outline of the steps:
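Live HEK293 cells with a modified cyclic nucleotide-gated (CNG) channel report intracellular cAMP via membrane-potential dye fluorescence (ex 535/em 590 nm). Endogenous PDE-IV was targeted. Compounds were tested at up to 22.9 uM final; RO 20-1724 100 uM served as control.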
For orientation: In qHTS, concentration-response curves come from the screen itself.

For experiment [8], the target named is Dual specificity protein kinase CLK4 (Homo sapiens) (UniProt Q9HAZ1). Description: qHTS Assay for Inhibitors of CDC-like Kinase 4 (Kinase-Glo Assay) (AID 1770). Also: nearly all actives have a fitted effect of over 65% in size. Also: potency is read from the fitted curve at half-maximal effect. The note with it: recombinant Clk4, Kinase-Glo ATP depletion luminescence; series mostly up to 66.7 µM. An outline of the steps:
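Substrate mix (RS peptide 100 uM, ATP 1 uM) dispensed, compound pinned in, then Clk4 added to 25 nM final. Incubated 4.5 h at RT; Kinase-Glo reagent added, luminescence read after 5 min.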

Experiment [9] has the same target. Nature of the experiment: qHTS Assay for Inhibitors of CDC-like Kinase 4 (ADP-Glo Assay) (AID 1771). Also: nearly all actives have a fitted effect of over 70% in size. Also: potency is read from the fitted curve at half-maximal effect. The note with it: recombinant CLK4, ADP-Glo luminescence; series mostly up to 80 µM. In a few lines: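 ADP production was read by ADP-Glo luminescence after residual ATP depletion, following 1 h room-temperature reaction of 25 nM Clk4, 1 uM ATP and 100 uM RS peptide with MgCl2, EGTA, DTT and Triton X-100.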

Experiment [10] has the same target. Nature of the experiment: qHTS Assay for Inhibitors of CDC-like Kinase 4 (ADP-FP Assay) (AID 1795). Also: nearly all actives have a fitted effect of over 60% in size. Also: potency is read from the fitted curve at half-maximal effect. The following applies: Transcreener ADP fluorescence polarization; series mostly up to 50 µM. An outline of the steps: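 Clk4 6.25 nM; RS peptide 100 uM; ATP 1 uM; 25 mM Tris pH 7.5, 10 mM MgCl2; 1 h reaction. ADP detected via antibody/orange tracer FP displacement; TG003 positive control.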

For experiment [11], the target named is Ubiquitin carboxyl-terminal hydrolase 1 (Homo sapiens) (UniProt O94782). Description: Inhibitors of USP1/UAF1: Pilot qHTS (AID 504865).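 Also: rhodamine fluorescence freed from ubiquitin-rhodamine substrate followed over time; top concentration of the series differs between compounds; % is scaled to controls: 0 for no effect and ±100 for the full control effect; nearly all actives have a fitted effect of over 35% in size.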 The following applies: purified USP1/UAF1, Ub-rhodamine cleavage fluorescence; series mostly up to 54.9 µM. An outline of the steps:
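In 50mM HEPES pH 7.8 containing 0.5mM EDTA, 1mM TCEP, 0.1 mg/ml BSA and 0.01% Tween-20, 1nM USP1/UAF1 is exposed to compound for 15 min, then Ub-Rho (150nM final) is added and fluorescence is read over time.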

Experiment [12] is described as follows: Primary qHTS for small molecule stabilizers of the endoplasmic reticulum resident proteome: Secreted ER Calcium Modulated Protein (SERCaMP) assay (AID 1508630). Also: % is scaled to controls: 0 for no effect and ±100 for the full control effect. The following applies: SH-SY5Y GLuc-SERCaMP (Gaussia luciferase released on ER calcium loss) secretion, thapsigargin, luminescence; series mostly up to 38.4 µM. In a few lines: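 The SH-SY5Y reporter protocol was run at 3 concentrations up to 38.3 uM (primary) or 11 concentrations (follow-up): 16 h compound, 100 nM thapsigargin for 4 h, then extracellular luciferase luminescence.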

The nature of experiment [13]: Stat Signaling Pathway (AID 446; active = well fitted curve in either direction with a large enough effect, not every such curve was filed as active;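 also: ME-180 cervical cancer cells given 40 pM IL-6 alongside compound; SIE-controlled beta-lactamase reporter measured as 460/530 nm FRET emission ratio; % is scaled to controls: 0 for no effect and ±100 for the full control effect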). The following applies: ME-180 SIE beta-lactamase reporter, IL-6 stimulated, 5 h; at 7.69 µM (top of the series) unless noted. An outline of the steps: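 Overnight-plated ME-180 cells bearing a STAT Inducible Element beta-lactamase reporter; 5 h co-exposure to compound and 40 pM IL-6; values normalized to 300 pM IL-6 and 125 nM JAK inhibitor controls.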

The target of experiment [14] is Mitogen-activated protein kinase 10 (Mus musculus) (UniProt Q61831). Description: JNK3 AlphaScreen Assay (AID 530; active = well fitted curve in either direction with a large enough effect, not every such curve was filed as active). The following applies: JNK3 lysate, c-Jun phosphorylation; series mostly up to 57.1 µM. An outline of the steps: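 qHTS titrations with 15 min compound pre-incubation before adding ATP (10 uM final). Read-out: AlphaScreen of Ser73-phosphorylated biotin-GST-cJun using HepG2 lysate JNK3 activated by IL-1β and TNFα.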

Experiment [15] concerns the target Cytochrome P450 3A4 (Homo sapiens) (UniProt P08684). Description: qHTS Assay for Inhibitors and Substrates of Cytochrome P450 3A4 (AID 884). Also: potency is read from the fitted curve at half-maximal effect; nearly all actives have a fitted effect of over 50% in size. The following applies: recombinant CYP3A4, Luciferin-PPXE luminescence; series mostly up to 57.1 µM. In a few lines:
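Luminescent readout of luciferin produced by CYP3A4 (20 nM) dealkylation of Luciferin-PPXE, 25 uM (its KM). NADPH-driven reaction ran 60 min at RT after 10 min compound preincubation; data scaled to 57 uM ketoconazole as 100% inhibition.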

Experiment [16] shares this target. Nature of the experiment: qHTS Assay for Activators of Cytochrome P450 3A4 (AID 885). Also: nearly all actives have a fitted effect of over 65% in size. The note with it: recombinant CYP3A4, Luciferin-PPXE luminescence, 60 min; series mostly up to 57.1 µM. An outline of the steps: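 Using 20nM recombinant human CYP3A4 in potassium phosphate (200mM), substrate Luciferin-PPXE at 25uM, luminescent luciferin detection followed a 60-min RT NADPH reaction; data scaled to 57 uM ketoconazole.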

The target in experiment [17] is Cytochrome P450 2C19 (Homo sapiens) (UniProt P33261). Description: qHTS Assay for Inhibitors and Substrates of Cytochrome P450 2C19 (AID 899). Also: potency is read from the fitted curve at half-maximal effect; nearly all actives have a fitted effect of over 60% in size. The note with it: recombinant CYP2C19, luciferin-H EGE luminescence; series mostly up to 57.1 µM. In a few lines: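 Reactions contain 5nM enzyme, 10uM Luciferin-H EGE (KM) and 50mM KPO4; compound preincubates 10 min at 37C, NADPH regeneration starts turnover for 60 min. Luminescence after detection reagent gives activity.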

A short description of experiment [18]: qHTS Assay for Identification of Small Molecule Agonists for Hypoxia Response Element Signaling Pathway (AID 914; active = well fitted activation curve with a large enough effect in the signal ratio, with a control signal flat, not every such curve was filed as active; the % refers to the signal ratio; also: potency is read from the fitted curve at half-maximal effect). The note with it: ME-180 (cervical carcinoma) HRE-bla reporter, beta-lactamase ratio, CoCl2, 17 h; activation: stronger effect = higher value. In a few lines:
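A beta-lactamase reporter under hypoxia response element control in ME-180 cells served as the system. Compound titrations plus EC50 CoCl2 ran 17 h at 37 degrees Celsius; AC50 values were fitted from %Activity.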

Values without a mark were called inactive. Results filed as inconclusive are left out. Active and inactive are the calls of the source. Unless noted, calls follow the shape of the dose curve; as a rule, active = well fitted curve in the direction sought with a large enough effect; inconclusive = small, poorly fitted or top-dose-only effect, or another doubt; inactive = no such curve, though single readings can be large; an effect the other way counts as inactive or inconclusive.

Lysosomal acid glucosylceramidase (Homo sapiens), sequence (P04062 whole entry, looked up): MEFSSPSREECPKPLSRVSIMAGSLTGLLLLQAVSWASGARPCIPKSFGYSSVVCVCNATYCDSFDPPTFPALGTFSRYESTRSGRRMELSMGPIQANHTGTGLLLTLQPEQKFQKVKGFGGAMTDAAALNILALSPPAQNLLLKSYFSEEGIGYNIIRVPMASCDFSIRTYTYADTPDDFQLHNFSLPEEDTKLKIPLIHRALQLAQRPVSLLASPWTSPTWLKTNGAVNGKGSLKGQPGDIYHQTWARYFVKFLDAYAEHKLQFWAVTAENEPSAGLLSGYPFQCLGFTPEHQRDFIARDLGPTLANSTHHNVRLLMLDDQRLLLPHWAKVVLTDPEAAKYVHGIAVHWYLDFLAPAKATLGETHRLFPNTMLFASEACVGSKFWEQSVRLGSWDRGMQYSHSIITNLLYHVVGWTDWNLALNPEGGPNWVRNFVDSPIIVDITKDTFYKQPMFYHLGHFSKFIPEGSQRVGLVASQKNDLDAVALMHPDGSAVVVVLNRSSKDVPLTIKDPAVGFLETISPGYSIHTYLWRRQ
Dual specificity protein kinase CLK4 (Homo sapiens), sequence (Q9HAZ1 whole entry, looked up): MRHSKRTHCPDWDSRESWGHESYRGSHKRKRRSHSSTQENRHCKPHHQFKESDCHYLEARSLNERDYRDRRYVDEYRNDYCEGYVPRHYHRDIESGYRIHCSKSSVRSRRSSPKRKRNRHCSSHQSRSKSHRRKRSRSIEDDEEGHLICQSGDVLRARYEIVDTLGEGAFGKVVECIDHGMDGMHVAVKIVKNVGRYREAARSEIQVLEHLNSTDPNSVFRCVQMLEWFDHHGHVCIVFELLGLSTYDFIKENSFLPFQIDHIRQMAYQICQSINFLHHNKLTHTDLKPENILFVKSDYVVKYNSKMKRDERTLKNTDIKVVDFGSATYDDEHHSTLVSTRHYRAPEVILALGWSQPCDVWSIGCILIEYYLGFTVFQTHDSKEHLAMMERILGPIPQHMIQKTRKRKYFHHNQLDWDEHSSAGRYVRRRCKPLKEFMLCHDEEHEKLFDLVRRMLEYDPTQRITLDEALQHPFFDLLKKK
Cytochrome P450 3A4 (Homo sapiens), sequence (P08684 whole entry, looked up): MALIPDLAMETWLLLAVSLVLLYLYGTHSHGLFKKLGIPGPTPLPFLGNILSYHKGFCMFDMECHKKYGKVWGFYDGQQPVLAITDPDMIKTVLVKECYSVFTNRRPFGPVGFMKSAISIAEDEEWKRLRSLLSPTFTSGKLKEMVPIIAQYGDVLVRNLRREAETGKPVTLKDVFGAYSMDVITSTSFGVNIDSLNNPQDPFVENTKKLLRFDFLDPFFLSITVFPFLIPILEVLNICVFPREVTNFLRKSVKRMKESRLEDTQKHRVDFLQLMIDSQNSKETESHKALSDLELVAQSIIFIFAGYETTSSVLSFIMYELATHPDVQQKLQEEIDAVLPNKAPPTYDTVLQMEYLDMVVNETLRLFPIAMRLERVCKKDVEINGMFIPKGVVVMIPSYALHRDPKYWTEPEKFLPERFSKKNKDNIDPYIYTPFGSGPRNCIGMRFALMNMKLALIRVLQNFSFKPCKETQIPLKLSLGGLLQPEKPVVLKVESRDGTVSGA
Cytochrome P450 1A2 (Homo sapiens), sequence (P05177 whole entry, looked up): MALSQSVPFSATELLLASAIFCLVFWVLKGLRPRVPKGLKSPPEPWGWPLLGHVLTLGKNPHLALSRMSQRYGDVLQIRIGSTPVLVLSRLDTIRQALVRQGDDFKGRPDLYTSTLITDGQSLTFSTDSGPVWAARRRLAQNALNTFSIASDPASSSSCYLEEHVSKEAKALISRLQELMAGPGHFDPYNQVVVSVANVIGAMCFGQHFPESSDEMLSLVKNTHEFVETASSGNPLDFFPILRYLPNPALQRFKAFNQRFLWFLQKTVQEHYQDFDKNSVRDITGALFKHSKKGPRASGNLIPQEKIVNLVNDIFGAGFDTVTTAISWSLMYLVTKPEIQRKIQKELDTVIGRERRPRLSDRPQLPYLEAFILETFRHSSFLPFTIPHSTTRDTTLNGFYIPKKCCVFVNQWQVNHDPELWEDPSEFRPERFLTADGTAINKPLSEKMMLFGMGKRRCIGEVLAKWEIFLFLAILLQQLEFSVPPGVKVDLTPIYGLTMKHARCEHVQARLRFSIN
3',5'-cyclic-AMP phosphodiesterase 4B (Homo sapiens), sequence (Q07343 whole entry, looked up): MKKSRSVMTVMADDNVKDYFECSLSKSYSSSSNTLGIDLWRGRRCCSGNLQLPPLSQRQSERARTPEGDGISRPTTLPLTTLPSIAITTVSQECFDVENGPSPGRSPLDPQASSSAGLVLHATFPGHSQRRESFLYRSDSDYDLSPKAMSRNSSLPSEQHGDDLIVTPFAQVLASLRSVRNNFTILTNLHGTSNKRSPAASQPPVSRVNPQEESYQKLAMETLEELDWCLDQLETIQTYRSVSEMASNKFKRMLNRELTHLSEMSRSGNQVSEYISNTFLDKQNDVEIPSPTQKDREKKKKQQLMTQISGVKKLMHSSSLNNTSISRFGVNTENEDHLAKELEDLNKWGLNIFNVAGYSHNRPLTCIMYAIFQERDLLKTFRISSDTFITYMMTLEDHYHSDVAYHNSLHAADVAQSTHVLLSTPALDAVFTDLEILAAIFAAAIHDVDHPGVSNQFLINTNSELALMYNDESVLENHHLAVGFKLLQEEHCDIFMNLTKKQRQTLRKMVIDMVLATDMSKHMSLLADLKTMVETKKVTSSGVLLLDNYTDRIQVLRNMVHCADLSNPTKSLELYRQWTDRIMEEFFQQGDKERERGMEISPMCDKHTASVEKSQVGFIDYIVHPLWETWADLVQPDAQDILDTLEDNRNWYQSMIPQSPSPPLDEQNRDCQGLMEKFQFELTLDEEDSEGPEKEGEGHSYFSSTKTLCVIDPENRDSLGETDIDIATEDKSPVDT
Ubiquitin carboxyl-terminal hydrolase 1 (Homo sapiens), sequence (O94782 whole entry, looked up): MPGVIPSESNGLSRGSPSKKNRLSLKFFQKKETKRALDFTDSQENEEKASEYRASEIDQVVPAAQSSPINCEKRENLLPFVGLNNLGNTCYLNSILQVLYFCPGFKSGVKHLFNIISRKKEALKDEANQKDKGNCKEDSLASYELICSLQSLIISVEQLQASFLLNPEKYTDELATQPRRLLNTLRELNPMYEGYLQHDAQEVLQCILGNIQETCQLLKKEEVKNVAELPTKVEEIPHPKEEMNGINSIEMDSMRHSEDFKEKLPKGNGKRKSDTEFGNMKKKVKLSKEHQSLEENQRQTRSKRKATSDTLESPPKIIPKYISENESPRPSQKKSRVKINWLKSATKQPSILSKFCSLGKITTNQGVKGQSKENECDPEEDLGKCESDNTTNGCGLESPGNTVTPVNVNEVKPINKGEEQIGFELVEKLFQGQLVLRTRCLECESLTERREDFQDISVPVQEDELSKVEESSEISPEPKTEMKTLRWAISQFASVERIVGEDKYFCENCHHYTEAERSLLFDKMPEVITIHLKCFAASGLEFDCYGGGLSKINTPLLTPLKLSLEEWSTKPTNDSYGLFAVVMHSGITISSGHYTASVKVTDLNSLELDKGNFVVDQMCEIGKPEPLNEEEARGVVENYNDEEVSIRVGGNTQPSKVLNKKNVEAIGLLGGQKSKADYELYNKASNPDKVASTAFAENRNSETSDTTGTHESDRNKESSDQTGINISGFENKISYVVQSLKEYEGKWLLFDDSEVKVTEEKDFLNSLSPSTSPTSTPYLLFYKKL
Glucocorticoid receptor (Homo sapiens), sequence (P04150 whole entry, looked up, the tested form may be a part): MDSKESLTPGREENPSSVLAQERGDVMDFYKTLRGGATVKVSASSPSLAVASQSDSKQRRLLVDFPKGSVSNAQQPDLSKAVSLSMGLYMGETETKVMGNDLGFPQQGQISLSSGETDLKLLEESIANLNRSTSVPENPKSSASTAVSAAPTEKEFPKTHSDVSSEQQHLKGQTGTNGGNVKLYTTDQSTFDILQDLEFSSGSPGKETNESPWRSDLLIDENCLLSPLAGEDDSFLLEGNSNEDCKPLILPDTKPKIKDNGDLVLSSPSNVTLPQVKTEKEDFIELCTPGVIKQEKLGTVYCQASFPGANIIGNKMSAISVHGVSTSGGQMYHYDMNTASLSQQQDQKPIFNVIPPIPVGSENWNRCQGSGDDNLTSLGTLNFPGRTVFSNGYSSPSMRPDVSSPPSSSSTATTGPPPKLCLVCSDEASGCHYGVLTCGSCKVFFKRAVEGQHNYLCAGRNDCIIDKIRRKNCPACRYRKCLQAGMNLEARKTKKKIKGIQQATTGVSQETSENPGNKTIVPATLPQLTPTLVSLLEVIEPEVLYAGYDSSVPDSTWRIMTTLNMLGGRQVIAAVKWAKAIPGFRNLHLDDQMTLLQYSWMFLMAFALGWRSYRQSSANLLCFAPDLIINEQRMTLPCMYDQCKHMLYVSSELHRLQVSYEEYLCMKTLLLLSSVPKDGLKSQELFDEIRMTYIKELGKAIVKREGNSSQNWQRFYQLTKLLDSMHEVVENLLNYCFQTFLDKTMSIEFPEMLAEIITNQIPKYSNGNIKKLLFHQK
Cytochrome P450 2C19 (Homo sapiens), sequence (P33261 whole entry, looked up): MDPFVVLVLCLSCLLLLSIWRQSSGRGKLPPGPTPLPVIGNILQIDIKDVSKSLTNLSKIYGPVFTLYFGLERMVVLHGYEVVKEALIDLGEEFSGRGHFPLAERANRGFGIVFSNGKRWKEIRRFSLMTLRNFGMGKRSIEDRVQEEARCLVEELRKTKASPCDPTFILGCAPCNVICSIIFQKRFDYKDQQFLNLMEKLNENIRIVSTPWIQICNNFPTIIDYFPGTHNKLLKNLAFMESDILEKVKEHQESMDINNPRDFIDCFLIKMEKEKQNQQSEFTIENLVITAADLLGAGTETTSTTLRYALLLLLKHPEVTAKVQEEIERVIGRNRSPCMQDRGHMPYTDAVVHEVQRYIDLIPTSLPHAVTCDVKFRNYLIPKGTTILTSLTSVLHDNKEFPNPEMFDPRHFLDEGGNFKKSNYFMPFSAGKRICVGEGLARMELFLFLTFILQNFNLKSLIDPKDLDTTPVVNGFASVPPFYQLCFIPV

With `COCCn1c(=O)c(-c2ccc(F)cc2)nc2cnc(N(C)C)nc21`, the Potency is over 11.4 µM in experiment [1]; 2 µM (active) in experiment [3]; over 9.22 µM in experiment [5]; over 46 µM in experiment [6]; 1.58 µM (active) in experiment [7]. Further, the activity change, negative = inhibition is -1.02% in experiment [2] and 10.7% in experiment [4]. Also, the Potency entry in [8], in experiment [9], in experiment [10] and in experiment [11] was “inactive” throughout. Further, the outcome in experiment [12] was inactive.

As for `COc1ccc(CNc2ccnc(-c3c(C)noc3C)n2)c(OC)c1`, the Potency in [1] was over 11.4 µM; in [3], 1.26 µM (active); in experiment [5], over 46 µM; in experiment [6], over 46 µM; in experiment [15], 2.51 µM (active); in [17] it was 1.58 µM (active). Also, the activity change, negative = inhibition in [2] is 11.5%; in experiment [4], 8.32%. The activity, negative = inhibition in [13] was 0.0565%. In addition, the Potency result in experiment [14], in [16], in experiment [8], in [9] and in experiment [10] was “inactive” each time. The result in experiment [12] was inactive.

Regarding `Cn1cc(-c2nc3cnc(N4CCNCC4)nc3n(-c3ccccc3)c2=O)c2ccccc21`, the Potency is over 11.4 µM in [1]; 15.8 µM (active) in [3]; over 9.22 µM in experiment [5]; over 46 µM in experiment [6]; 3.98 µM (active) in experiment [18]. For the same compound, the activity change, negative = inhibition was 22.4% in experiment [2] and 24.6% in [4]. Moreover, the Potency result in [7], in experiment [16], in experiment [8], in experiment [9], in experiment [10] and in [11] was “inactive” throughout. For the same compound, the result in experiment [12] was inactive.

As for `CN(C)c1ncc2nc(-c3cccc(C#N)c3)c(=O)n(C[C@H]3CCCO3)c2n1`, the Potency in experiment [1] is over 11.4 µM; in [3] it was 3.16 µM (active); in experiment [5], over 9.22 µM; in experiment [6], over 46 µM. In experiment [2], the activity change, negative = inhibition is -22.3%. For the same compound, in experiment [13], the activity, negative = inhibition is 1.32%. In addition, the Potency entry in [14], in experiment [7], in experiment [8], in experiment [9], in [10] and in experiment [11] was “inactive” throughout. Besides, the result in experiment [12] was inactive.

On to `CN(Cc1ccco1)c1ccnc(-c2cccc(C#N)c2)n1`, for which the Potency in [1] was over 11.4 µM; in [3] it was 0.398 µM (active); in experiment [5], over 46 µM; in experiment [6], over 46 µM; in experiment [8], 14.1 µM (active); in experiment [9] it was 15.8 µM (active). The Potency in experiment [10] was 14.1 µM (active). The activity change, negative = inhibition in [2] was -18.2%. The activity, negative = inhibition in experiment [13] is 2.59%. Moreover, the Potency entry in experiment [14], in [7], in [16] and in [11] was “inactive” in each case. In [12], the result was inactive.

In the case of `CN(Cc1ccco1)c1ccnc(-c2ccccc2C(F)(F)F)n1`, the Potency in [1] was over 11.4 µM; in experiment [3] it was 2.51 µM (active); in experiment [5] it was over 46 µM; in [6], over 46 µM; in experiment [17], 7.94 µM (active). For the same compound, the activity change, negative = inhibition in experiment [2] was 2.94%; in [4], -8.64%. For the same compound, the activity, negative = inhibition in experiment [13] was -4.79%. Besides, the Potency entry in experiment [14], in experiment [7], in [8], in experiment [9] and in [10] was “inactive” each time. Besides, in experiment [12], the outcome was inactive.

The values above are taken from PubChem BioAssay (NCATS).
